Assay results from PubChem BioAssay (NCI).
The panel holds about 83,000 compounds, 20% with a hit somewhere; the sample as a whole holds those more often.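 A percent growth of 40 corresponds to 60% growth inhibition; 0 means no net growth; -100 means all cells died. Active threshold: below 10.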 The source made the active and inactive calls.

Tests used:
Assay in all cases: NCI-60 one-dose screen, 48 h (100 = growth as untreated, 0 = no growth, -100 = all killed)
Conditions in all cases: 10 µM unless noted
[1] = tested on: DU-145 prostate
[2] = tested on: K-562 leukemia
[3] = tested on: MALME-3M melanoma
[4] = tested on: MDA-MB-231 breast
[5] = tested on: RXF 393 renal
[6] = tested on: SF-268 CNS
[7] = tested on: SF-295 CNS
[8] = tested on: SF-539 CNS
[9] = tested on: UACC-257 melanoma
[10] = tested on: M14 melanoma

Measured: growth

O=C(O)/C=C/c1cn(-c2ccccc2)nc1-c1ccc(F)cc1
inactive: [1] 115% | [2] 100% | [3] 105% | [4] 95% | [5] 113% | [6] 83.7% | [7] 87.7% | [8] 92.6% | [9] 80.7% | [10] 90%

O=C(Nc1ccccc1C(F)(F)F)C1=NCCCCN1
inactive: [1] 106% | [2] 94.4% | [3] 103% | [4] 102% | [5] 97% | [6] 96.8% | [7] 93.6% | [8] 96.1% | [9] 99% | [10] 98.3%

Nc1ncc(-c2ccc3ncnc(N4CCc5ccc(Cl)cc54)c3c2)cn1
inactive: [1] 10% | [2] 10.5% | [6] 11.2%
active: [3] -17.4% | [4] -3.01% | [5] -29.4% | [7] -7.57% | [8] -68.8% | [9] 8.1% | [10] 8.74%

COc1cc(/C=C/c2cc(/C=C/c3ccc(O)c(OC)c3)n(C(=O)Nc3ccc(C)cc3C)n2)ccc1O
inactive: [4] 10.2%
active: [1] -26.6% | [2] -7.18% | [3] -21.7% | [5] -67.3% | [6] 3.8% | [7] -51% | [8] -19.6% | [9] -21.4% | [10] -38.1%

O=C1/C(=C/c2ccccc2)COc2ccc(O)cc21
inactive: [1] 88.5% | [2] 17.5% | [3] 106% | [4] 92.9% | [5] 105% | [6] 90.6% | [7] 107% | [8] 108% | [9] 98.2% | [10] 85.8%

C#CCOc1cc(/C=N/Nc2nc(-c3ccc(OC)cc3)cs2)ccc1O
inactive: [1] 95.7% | [2] 59.1% | [3] 86.1% | [4] 96.5% | [5] 107% | [6] 94.3% | [7] 84.1% | [8] 93% | [9] 93.2% | [10] 94.2%

CC(=O)[C@H]1CC[C@]2(C)[C@@H]1CC[C@@H]1[C@@]3(C)C/C(=C/c4cccnc4)C(=O)C(C)(C)[C@@H]3CC[C@]12C
inactive: [1] 85.3% | [2] 30.3% | [3] 82.6% | [4] 83.9% | [5] 97.7% | [6] 79.7% | [7] 89.8% | [8] 97.6% | [9] 63.4% | [10] 71.8%

COc1ccc(/C=C\c2cc(OC)c(OC)c(OC)c2)cc1OCC(=O)Nc1nc2ccccc2s1
inactive: [2] 15.6% | [3] 49.7% | [4] 21.8% | [5] 20.6% | [6] 24.1% | [8] 11.8% | [9] 54.4% | [10] 27.6%
active: [1] -27.3% | [7] 9.97%

COc1cc2c(c(OC)c1OC)CCC(c1cccc(C(=O)Nc3ccccc3Br)c1)O2 (stereo not given)
inactive: [1] 86.7% | [2] 71.5% | [3] 89.6% | [4] 83.3% | [5] 91.8% | [6] 87.1% | [7] 94.9% | [8] 83.1% | [9] 90.7% | [10] 67.4%

COc1cc(CNC(=O)CCCC/C=C/C(C)C)ccc1OCc1cn(-c2ccc(C(F)(F)F)cc2)nn1
inactive: [1] 80.7% | [2] 76.3% | [3] 99.7% | [4] 70.7% | [5] 65.6% | [6] 87.8% | [7] 90.9% | [8] 81.9% | [9] 98.2% | [10] 97.5%

COC(=O)[C@H]1Cc2c([nH]c3ccccc23)[C@H](c2ccc3c(c2)OCO3)N1
inactive: [1] 101% | [2] 99.3% | [3] 99.8% | [4] 98.5% | [5] 109% | [6] 96.3% | [7] 99.8% | [8] 92.8% | [9] 107% | [10] 108%

CNc1nc2ncc(-c3c(C)noc3C)cc2n1Cc1ccccc1
inactive: [1] 79.4% | [2] 49.3% | [3] 45.4% | [4] 50.3% | [5] 54.1% | [6] 80.7% | [7] 57.4% | [8] 41% | [9] 42.3% | [10] 31.5%

COC(=O)c1c(C)nc(C)c2c1C(=O)C(Br)=C(NCCN1CCOCC1)C2=O
inactive: [1] 112% | [2] 97.4% | [3] 37% | [4] 112% | [5] 106% | [6] 95.3% | [7] 95.8% | [8] 107% | [9] 87.5% | [10] 87.8%

CC1=C(C(=O)OCc2ccccc2)C(c2ccc3c(c2)OCO3)n2c(nc3ccccc32)N1 (stereo not given)
active: [8] 9.94%
inactive: [1] 53.5% | [2] 13.8% | [3] 39.7% | [4] 68.6% | [5] 53.2% | [6] 59.6% | [7] 20.4% | [9] 60.4% | [10] 28.1%

COc1ccc(N/N=C/c2ccc3c(c2)Sc2ccccc2N3C)cc1
active: [2] 4.21% | [7] 6.85%
inactive: [1] 58.7% | [3] 107% | [4] 84.2% | [5] 105% | [6] 53.7% | [8] 57.1% | [9] 96.1% | [10] 40.9%

O=C1C=CC2(O)OC(c3ccccc3)CC(=O)C2=C1O (stereo not given)
inactive: [1] 15.7% | [2] 72.6% | [3] 95.7% | [4] 73.2% | [5] 94% | [6] 40.4% | [7] 107% | [8] 86.1% | [9] 87.9% | [10] 90.3%

O=C(N/N=C/c1ccccc1Cl)c1ccccc1Nc1ccnc(C(F)(F)F)c1
inactive: [1] 29.4% | [6] 14.1% | [10] 23.1%
active: [2] 4.98% | [3] 5.72% | [4] -17.1% | [5] -13.4% | [7] -41.1% | [8] 4.39% | [9] -2.5%

COc1ccc(S(=O)(=O)NC2c3ccccc3CC2O)cc1OC (stereo not given)
inactive: [1] 111% | [2] 102% | [3] 110% | [4] 112% | [5] 117% | [6] 93.6% | [7] 98.3% | [8] 101% | [9] 111% | [10] 99.1%

CCOC(=O)CSc1nc2sc3c(c2c(=O)n1-c1ccccc1)CCCCC3
inactive: [1] 108% | [2] 98.4% | [3] 109% | [4] 105% | [5] 119% | [6] 104% | [7] 96.3% | [8] 101% | [9] 96.8% | [10] 108%

COC(=O)[C@@H](Cc1c[nH]c2ccccc12)NC[C@@H](O)CN1C(=O)/C(=C\c2cc(OC)c(OC)c(OC)c2)c2ccccc21
inactive: [1] 75.1% | [2] 36% | [3] 84.8% | [4] 82.5% | [5] 72% | [6] 70.6% | [7] 69.4% | [8] 93.3% | [9] 62.2% | [10] 64.6%

O=C(Cn1cc(CSc2nc3ccccc3o2)nn1)Nc1ccc([N+](=O)[O-])cc1
inactive: [1] 108% | [2] 92.6% | [3] 104% | [4] 91.5% | [5] 108% | [6] 91.8% | [7] 102% | [8] 101% | [9] 110% | [10] 96.2%

OC1CSSC1Cn1cnc2c(Nc3ccc(F)c(Cl)c3)ncnc21 (stereo not given)
active: [10] -65.9%
inactive: [1] 85.8% | [2] 32.5% | [3] 65.1% | [4] 84.6% | [5] 114% | [6] 81.8% | [7] 106% | [8] 93.2% | [9] 82%

CC/C(=C(/c1ccc(Cl)cc1)c1ccc(OCCN(CC)CC)cc1)c1ccc(OC)cc1
inactive: [1] 74.4% | [3] 68.2% | [4] 71.8% | [5] 45% | [6] 79.3% | [7] 36.9% | [8] 62.3% | [9] 64.9% | [10] 34.5%
active: [2] -18%

COc1ccc(-c2ccc(-c3ccc(C(=N)N)o3)o2)cc1
inactive: [3] 57.1% | [5] 25.1% | [6] 39.8% | [7] 35.6% | [8] 23% | [9] 37.9% | [10] 35.1%
active: [1] 6.23% | [2] -9.69% | [4] 8.3%

Cc1c(-c2cnc3ccc(Cl)cc3c2C(=O)O)nnn1-c1ccc(Cl)cc1
inactive: [1] 114% | [2] 101% | [3] 99.6% | [4] 85.8% | [5] 122% | [6] 111% | [7] 97.7% | [8] 99.6% | [9] 95.9% | [10] 69.8%

Cc1ccc(C2(C)NC(=O)N(CC(=O)Nc3cccc(C)c3)C2=O)cc1 (stereo not given)
inactive: [1] 110% | [2] 112% | [3] 100% | [4] 99.4% | [5] 101% | [6] 104% | [7] 107% | [8] 103% | [9] 101% | [10] 110%

CCCCCCCCNc1ncnc2c1ncn2Cc1nnc2c3ccccc3c(Cl)nn12
inactive: [1] 49% | [2] 14.8% | [3] 69.9% | [4] 55.4% | [5] 36.1% | [6] 35.5% | [7] 61.8% | [8] 49.9% | [9] 46.9% | [10] 34.5%
